# Source: PubChem BioAssay
# A selection: hits, their analogues and other compounds. The true share with any hit is near 7.4%.
# Rab9 prom act: qHTS Assay for Rab9 Promoter Activators. AID 485297, 2010. Huh7 Rab9 promoter-luciferase reporter, luminescence, 24 h. 320,000 tested, 2.8% active. Potency, µM (doses to about 9.22 µM), for inactives: top-dose activation, negative = inhibition, hits mostly activators; further: % of control where 0% means no effect; nearly all actives have a fitted effect of over 60% in size
#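 Measured in stably transfected Huh7 cells bearing a Rab9 promoter–luciferase construct: 24 h compound treatment at 37 °C, followed by luminescence detection.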
# ELG1 genotox: qHTS screen for small molecules that induce genotoxicity in human embryonic kidney (HEK293T) cells expressing luciferase-tagged ELG1; Potency, µM (top dose mostly 46 µM), for inactives: top-dose activity change, positive = activation, usual class: activators; HEK293T ELG1-luciferase reporter, luminescence, 16 h; AID 504466, 2011; 330,000 tested, 1.3% active; further: % of control where 0% means no effect; nearly all actives have a fitted effect of over 60% in size
#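 Step 1: seed 2,000 HEK293T ELG1-luciferase cells per well. Step 2: add compound or DMSO, incubate 16 hr at 37 °C. Step 3: ONE-Glo, 30 min at room temperature, read luminescence.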
# FLuc counter: qHTS profiling assay for firefly luciferase inhibitor/activator using purifed enzyme and Km concentrations of substrates (counterscreen for miR-21 project); Luciferin 4-monooxygenase (Photinus pyralis), P08659; AID 588342, 2011; 360,000 tested, 6.9% active; Potency, µM (highest dose often 57.5 µM), inactives show at the top dose activity change, negative = inhibition, most hits filed as inhibitors; purified FLuc, Km substrates, luminescence inhibition;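 further: plate controls were vehicle for no effect and reference inhibitor for full effect; nearly all actives have a fitted effect of over 55% in size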
# Target sequence (P08659 whole entry, looked up): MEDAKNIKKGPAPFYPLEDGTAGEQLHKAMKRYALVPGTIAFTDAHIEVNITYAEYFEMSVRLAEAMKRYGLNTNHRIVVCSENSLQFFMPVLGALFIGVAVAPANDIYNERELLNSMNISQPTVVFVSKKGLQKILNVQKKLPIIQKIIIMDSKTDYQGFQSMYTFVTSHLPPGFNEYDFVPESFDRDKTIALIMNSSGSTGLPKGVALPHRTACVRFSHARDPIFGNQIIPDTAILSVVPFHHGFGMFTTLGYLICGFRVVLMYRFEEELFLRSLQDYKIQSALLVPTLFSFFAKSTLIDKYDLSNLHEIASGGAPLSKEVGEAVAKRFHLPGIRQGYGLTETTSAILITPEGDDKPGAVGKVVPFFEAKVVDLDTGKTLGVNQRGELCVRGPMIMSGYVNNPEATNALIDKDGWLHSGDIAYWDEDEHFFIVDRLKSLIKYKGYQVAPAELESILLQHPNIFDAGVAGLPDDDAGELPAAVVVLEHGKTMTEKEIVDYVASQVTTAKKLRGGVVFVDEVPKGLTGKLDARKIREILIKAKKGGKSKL
#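 Purified P. pyralis luciferase, 10 nM final, with Km-level 10 uM D-luciferin and 10 uM ATP in 50 mM Tris acetate pH 7.5, 10 mM Mg acetate, 0.01% Tween-20, 0.05% BSA; 6-point qHTS titration about 60 µM downward; luminescence read.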
# SMN2 splice up: qHTS Assay for Enhancers of SMN2 Splice Variant Expression | 210,000 tested, 2.8% active | Potency, µM (top dose mostly 46.1 µM), without a hit: top-dose activity change, positive = activation, usual class: activators | HEK293 SMN2-luciferase splicing reporter, luminescence, 30-36 h | AID 1458, 2008; further: % of control where 0% means no effect; nearly all actives have a fitted effect of over 55% in size
#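 HEK293 cells carry an SMN2 minigene-luciferase reporter in which exon 7 inclusion puts luciferase in frame. Cells were seeded at 2000 cells/well, attached for 10-12 hours, then exposed to compounds for 30-36 hours at 37C before ONE-Glo luminescence.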
# NPC1 prom act: qHTS Assay for NPC1 Promoter Activators. Huh7 NPC1 promoter luciferase reporter, 24 h. Potency, µM (series often up to 9.22 µM), for inactives: at the top dose activation, hits mostly activators. AID 485313, 2010. 320,000 tested, 2.4% active; further: % of control where 0% means no effect; nearly all actives have a fitted effect of over 60% in size
#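 Huh7 cells stably carrying NPC1 promoter–luciferase, plated in Opti-MEM with 10% FBS for 2 h, were exposed to compound in DMSO for 24 h at 37 °C; luciferase reagent was added for 10 min and luminescence read.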
# Luc counter: Counterscreen for Luciferase (Kinase-Glo TM) Inhibition. 200,000 tested, 0.28% active. AID 1379, 2008. Luciferin 4-monooxygenase (Photuris pensylvanica), Q27757. Kinase-Glo luciferase, ATP luminescence, 8 min. Potency, µM (titrated, usually from 38.3 µM), inactives show top-dose activity change, negative = inhibition, actives largely listed as inhibitors; further: on the % scale 0 is the no-effect control and ±100 the full control effect; nearly all actives have a fitted effect of over 60% in size
#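 Luminescence was the read-out, taken after 8-minute incubation at ambient temperature. Luciferase turned over luciferin with 10 uM ATP in imidazole pH 7.2 buffer containing KCl, MgCl2, Tween 20 and BSA.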
# * marks the source's active call; other numbers are inactive results; ? = inconclusive; . = no result given; [ ] = another dose, or the depositor's remark. The call rests on the fitted dose curve; in most records, active means well fitted curve in the direction sought with a large enough effect; inconclusive means small, poorly fitted or top-dose-only effect, or another doubt; inactive means no such curve, though single readings can be large; an effect the other way counts as inactive or inconclusive. Potency means the concentration at half of the fitted maximal effect.
SMILES,Rab9 prom act,ELG1 genotox,FLuc counter,SMN2 splice up,NPC1 prom act,Luc counter
O=C(O)c1cccc(N/N=C/c2cccc3ccccc23)c1,?,?,0.0757µM*,.,0.1µM*,.
Cc1c(C(=O)Nc2cccc(S(=O)(=O)N3CCOCC3)c2)oc2ccc(Br)cc12,.,1.1%,.,.,.,.
CCCCCN=Cc1c(C)[nH]n(-c2nc3ccccc3s2)c1=O,?,2.91µM*,4.78µM*,11.0%,?,?
Cc1ccc(O)c(C(CC(=O)NCC2(c3ccccc3)CCCC2)c2ccccc2)c1 (configuration not stated),.,.,0.5%,-65.2%,.,.
CC(C)n1cc(C(=O)N2CCCC(N3CCN(c4cccc(Cl)c4)CC3)C2)cn1 (configuration not stated),-7.1%,-3.9%,1.9%,.,-2.4%,.
O=C1CN(S(=O)(=O)c2ccccc2)CCN1,.,3.0%,.,.,.,.
CN(C)Cc1ccc(-c2cc3onc(-c4ccccc4)c3c(=O)n2C)cc1,.,.,.,-15.8%[9.22 µM],.,-1.3%[7.66 µM]
O=C(Nc1ccc2c(c1)C(=O)N(CC1CCCO1)C2=O)c1ccc(Cl)c(Cl)c1 (configuration not stated),-13.0%,14.5%,5.36µM*,-77.7%,-8.2%,-1.6%
C/C(=N\O)c1sc(-c2ccccc2)nc1C,3.16µM*,?,8.49µM*,15.8µM*,3.98µM*,-12.4%
CCOC(=O)c1sc(NC(=O)CC)c(C#N)c1C,-3.1%,21.1%,4.2%,-0.4%,-11.1%,7.6%
Oc1ccc(Nc2ncnc3c2oc2ccccc23)cc1,?,?,15.1µM*,.,?,.
O=C(O/N=C1\C(=O)N(c2ccccc2)c2ccccc21)C1CC1,8.0%,-3.1%,-19.6%,-3.9%,-5.6%,0.1%
CCOC(=O)N1CCN(C(=O)CSCC(=O)Nc2nc(-c3ccc(-c4ccccc4)cc3)cs2)CC1,?,2.59µM*,-16.1%,-1.5%,?,-3.2%
CC(CCc1ccccc1)NC(=O)C(=O)Nc1ccccc1 (configuration not stated),2.82µM*,?,?,14.1µM*,3.16µM*,-5.8%
Cc1[nH]c2ccccc2c1C(=O)C(C)OC(=O)c1ccc(Cl)nc1 (configuration not stated),0.3%,-4.7%,0.1%,.,14.3%,.
COc1cc(OC)c(C(=O)O/N=C(\N)c2ccc(C)cc2)cc1OC,3.3%,-0.5%,?,.,-2.4%,.
COc1ccc2[nH]cc(CCNc3nc(-c4ccc(C(=O)N(C)C)cc4)nc4ccccc34)c2c1,.,.,.,11.2µM*,.,-15.4%
COc1ccc(CNC(=O)Cn2ccc3cc(S(=O)(=O)N4CCCCCC4)ccc32)cc1OC,.,.,-7.7%,.,.,.
COc1ccc(-c2c(-c3cc(OC)cc(OC)c3)n(C)c3ccc(-c4ccc(OC)nc4)cc23)cc1,-0.8%,3.1%,-0.8%,.,-1.9%,.
O=C(COC(=O)c1cccs1)c1ccc2ccccc2c1,28.1%,?,1.69µM*,-20.3%,?,-18.4%
Cc1cc(C(=O)NC2=NCCS2)c2ccccc2n1,0.1%,-0.3%,-4.3%,17.0%,-8.3%,1.0%
Cc1cc(C(=O)COC(=O)CNC(=O)c2ccco2)c(C)n1Cc1ccco1,-5.1%,0.2%,?,17.4%,2.0%,0.6%
Cc1cc(C(=O)NNC(=S)NC2CCCCC2)cs1,1.26µM*,11.3%,2.4%,.,?,.
COc1ccc2nc(NC(=O)CS(=O)(=O)Cc3ccccc3)sc2c1,11.5%,5.0%,?,15.0%,-1.4%,0.3%
COc1cc(C#N)ccc1OC(=O)Cc1cc(OC)c(OC)c(OC)c1,-3.6%,1.1%,-0.8%,.,-4.1%,.
SMILES,Rab9 prom act,ELG1 genotox,FLuc counter,SMN2 splice up,NPC1 prom act,Luc counter
O=C(OCC(=O)c1ccc[nH]1)c1ccccc1,?,?,16.9µM*,-30.0%,8.1%,-19.5%
COC(=O)[C@@]1(Cc2ccc(OC)cc2)[C@H]2c3cc(C(=O)N(C)C)n(C)c3C[C@H]2CN1C(=O)c1ccccc1,.,.,.,25.5%,.,-3.3%
COc1cccc(OC)c1C(=O)Nc1cccc(C(=O)Nc2cccc(C(=O)O)c2)c1,6.6%,-1.5%,9.53µM*,.,7.3%,.
Cc1cc(NC(c2nnc(-c3ccccc3)o2)c2ccccc2F)ccc1Br (configuration not stated),.,.,-4.9%,.,.,.
COc1ccc(/C=C/C(=O)c2ccc3c(c2)OCO3)cc1OC,-0.7%,?,15.1µM*,.,9.8%,.
CCc1ccc(NC(=O)c2cnc3n(c2=O)CCS3)cc1,3.98µM*,9.2µM*,9.53µM*,26.1%,28.9%,-2.6%
O=C(c1ccc(N2CCOCC2)cc1)c1cccs1,1.12µM*,?,1.9µM*,2.51µM*,0.891µM*,-20.4%
COc1ccc(NC(=O)C2=Cc3cccc(OC)c3OC2)cc1,2.51µM*,?,5.36µM*,12.6µM*,2.82µM*,0.3%
O=C(c1ccccc1)c1ccc2c(c1)OCCCO2,1.41µM*,?,8.49µM*,.,1.78µM*,.
COc1ccccc1-c1sc2cc3c(cc2c1C#CC1(O)CCCCC1)OCO3,-1.9%,-2.3%,-2.5%,.,7.9%,.
O=C(O)CCc1nc(-c2cccs2)no1,-0.9%,-1.3%,1.6%,-6.4%,-5.8%,-2.4%
COc1ccc(NC(=O)Nc2ccc(Br)cn2)cc1,2.82µM*,17.7%,-17.0%,?,3.55µM*,1.2%
CCC(=O)NC(=S)Nc1ccc(-c2nc3ccccc3s2)cc1,1.58µM*,?,0.757µM*,5.01µM*,0.447µM*,-0.7%
CS(=O)(=O)Nc1cccc(C2=NN(C(=O)c3ccco3)C(c3cccs3)C2)c1 (configuration not stated),1.8%,-8.8%,-7.2%,.,1.6%,.
CC(C)c1ccc(-n2cnn(-c3ncccc3[N+](=O)[O-])c2=O)cc1,0.891µM*,2.31µM*,3.01µM*,7.94µM*,1.12µM*,-7.3%
Fc1cccc(/C=N/Nc2ncnc3nc[nH]c23)c1,3.55µM*,-2.0%,19µM*,10µM*,?,?
O=C(Nc1ccc(F)cc1)NC1CCCCCCC1,?,?,9.53µM*,.,3.55µM*,.
c1ccc(-c2cc(N3CCCCC3)ncn2)cc1,2.82µM*,14.6µM*,10.7µM*,10µM*,?,-1.4%
Cc1ccc(N2CC(NC(=O)C(=O)c3c(C)[nH]c4ccccc34)CC2=O)cc1C (configuration not stated),2.7%,5.9%,-0.7%,.,-3.1%,.
O=C(Nc1ccc(O)c(C(=O)O)c1)c1ccc2c(c1)C(=O)N(CC1CCCO1)C2=O (configuration not stated),-1.3%,0.2%,9.53µM*,-10.3%,-5.0%,-1.4%
O=C(OCc1ccccc1)c1ccc2c(c1)-c1ccccc1C2=O,?,10.3µM*,?,12.6µM*,?,6.3%
